Assay results: PubChem BioAssay AID540356 (Broad Institute, 2011)
In all, about 2,500 compounds went through this assay and about 360 (14%) were called active.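 Rule for the calls: active = signal-lowering compounds whose fitted half-maximal concentration AC50 is no higher than ten times their top tested concentration; inconclusive = flat curve with 30 to 70% inhibition, or poor fit; inactive = flat within 30%, signal increase, or AC50 above limit.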 The list is a sample of the results.

Assay: HRP/luminol detection interference without ALR, dose response, artefact control for ALR inhibitor project, biochemical, luminescence, no ALR or DTT, cherry-pick (AID 540356)
Conditions: HRP/H2O2 luminol luminescence counterscreen; series mostly up to 10 µM

Row | SMILES | AC50
1 | CCN(CC)c1ccc(/C=N\NC(N)=O)cc1 | inactive
2 | Nc1ccc(-c2nc3ccc([N+](=O)[O-])cc3[nH]2)cc1 | inactive
3 | O=C(NCCc1ccc(O)cc1)c1ccc(Cl)cc1 | inactive
4 | COc1cc(/C=N/Nc2nc3ccccc3[nH]2)ccc1O | 8.83 µM (active)
5 | Nc1ccc2sc(N)nc2c1 | inactive
6 | CNc1nnc(-c2cccc(N(C)C)c2)s1 | 1.05 µM (active)
7 | COc1ccc(-c2nc(=S)[nH][nH]2)cc1 | 2.94 µM (active)
8 | Cc1ccc(N2C(=O)CC(NNC(=O)c3cccc(S(=O)(=O)N4CCCC4)c3)C2=O)cc1 (stereo unspecified) | inactive
9 | CSc1nc(O)c(Nc2cccc(Cl)c2)c(=O)[nH]1 | inactive
10 | O=S(=O)(Nc1ccc(N2CCCCC2)cc1)c1cccc2cccnc12 | inactive
11 | Cc1ccc(-c2cnc(SCCNC(=O)c3ccco3)[nH]2)cc1 | inactive
12 | COc1ccccc1NC(=O)Nc1ncccc1C | inactive
13 | O=C1CC(=O)N(c2ccccc2)N1c1ccccc1 | inactive
14 | S=c1[nH]nc(-c2ccco2)n1/N=C/c1ccccc1 | inactive
15 | Cc1ccc(S(=O)(=O)Nc2ccc(N(C)C)cc2)cc1 | inactive
16 | Nc1ccc2nc(COc3ccccc3)[nH]c2c1 | inactive
17 | N#Cc1ccc(CSc2nnc(NC(=O)c3ccc(=O)[nH]c3)s2)cc1 | inactive
18 | O=C(NC1CCCCC1)N1CCN(c2ccc(Cl)cc2)CC1 | inactive
19 | Cc1ccn2c(NC(C)(C)C)c(-c3cccs3)nc2c1 | inactive
20 | Cc1c(Br)c(=O)oc2c(Br)c(O)c(O)cc12 | 7.79 µM (active)
21 | Cc1ccc(NCCC(=O)c2cccs2)cc1C | inactive
22 | CSCC[C@H](NC(=O)N1CCn2c1nc1ccccc12)C(=O)NC1CCCCC1 | inactive
23 | O=C(O)CCCN1C(=O)/C(=C\c2ccc(-c3nc4ccccc4s3)o2)SC1=S | inactive
24 | C/C(=N\Nc1ccc(C(=O)O)cc1)c1ccc(Br)cc1 | inactive
25 | Fc1ccc(-c2ccnc(=S)[nH]2)cc1 | 2.78 µM (active)
26 | COc1ccc(C(=O)N2CCN=C2SCc2cccnc2)c(OC)c1 | inactive

Row | SMILES | AC50
27 | O=C(C[n+]1ccccc1)N/N=C/c1ccc(O)cc1 | 6.56 µM (active)
28 | COc1ccc(N2C(=O)CSC2c2ccncc2)cc1 (stereo unspecified) | inactive
29 | Oc1ccc(/C(Cc2ccccn2)=N\Nc2ccccc2)c(O)c1 | inactive
30 | CC(C)C1C(C#N)=C(N)Oc2n[nH]c(-c3cccs3)c21 (stereo unspecified) | inactive
31 | COc1ccccc1-c1cc(-c2ccc(O)cc2)nc(N)c1C#N | inactive
32 | COC(=O)/C=C/S(=O)(=O)c1ccc(NC(C)=O)cc1 | inactive
33 | Cc1ccc(Nc2nc(-c3ccc(O)cc3O)cs2)nc1 | inactive
34 | Cc1ccc(NC2CCCN(C(=O)CCc3scnc3C)C2)cc1C (stereo unspecified) | inactive
35 | COc1ccc(/C=N\NC(=O)CCN2CCN(c3ccccc3)CC2)cc1OC | inactive
36 | O=C(NCCCN1CCCC1)c1ccc2c(Cl)c3c(nc2c1)CCCC3 | inactive
37 | O=C(NCCN1CCCc2ccccc21)C1CCC(=O)N(CCc2ccccc2)C1 (stereo unspecified) | inactive
38 | Cc1ccc(CN2CCN(/N=C/c3ccc(O)c(O)c3)CC2)cc1 | inactive
39 | CC(=O)Nc1ccc(-c2csc(NNC(=O)c3ccccc3)n2)cc1 | inactive
40 | CCN(CC)c1ccc(CN2CCCCCC2)cc1 | inactive
41 | CCN(CC)c1ccc(NS(=O)(=O)c2ccc(OC)cc2)cc1 | inactive
42 | COc1ccc(N2CCN(C(=O)CCNS(=O)(=O)c3ccccc3)CC2)cc1 | inactive
43 | COc1ccc(O)c(-c2cc(-c3ccccc3[N+](=O)[O-])[nH]n2)c1 | inactive
44 | O=C(NNc1nc2ccccc2s1)c1ccccc1F | 5.35 µM (active)
45 | COc1ccccc1N1CCN(S(=O)(=O)c2ccccc2)CC1 | inactive
46 | O=C(Nc1ccccc1N1CCCC1)c1ccccc1F | inactive
47 | Cc1nn(-c2ccccc2)c(C)c1-c1cc(C(=O)N/N=C/c2ccc(O)cc2)[nH]n1 | inactive
48 | c1csc(-c2nc3ccccn3c2NC2CCCCC2)c1 | inactive
49 | Cn1c(C2CCCCC2)nc2cc(N)ccc21 | inactive
50 | c1ccc(-c2cc(N3CCCCCC3)n[nH]2)cc1 | inactive
51 | COc1ccc(CC(=O)N2CCN=C2SCc2ccc([N+](=O)[O-])cc2)cc1 | inactive
52 | COC(=O)Cc1ccc(O)c(N)c1 | inactive

Row | SMILES | AC50
53 | O=C(Nc1ccccc1N1CCCC1)c1cccnc1 | inactive
54 | O=C(Nc1ccc(N2CCCCC2)cc1)c1cccnc1 | inactive
55 | O=[N+]([O-])c1ccc(CSC2=NCCN2)cc1 | inactive
56 | Oc1ccc(NCc2cccs2)cc1 | inactive
57 | COc1ccc(/C=N/NC(=O)CCn2nc(C)cc2C)cc1O | inactive
58 | COc1cc(/C=N/NC(=O)C2C3CCCCC32C)cc(Br)c1O (stereo unspecified) | inactive
59 | COc1cc(/C=N/N=C2/NC(=O)C(c3ccccc3)S2)ccc1O (stereo unspecified) | inactive
60 | COc1ccc(/C=N/NC(=O)c2ccn[nH]2)cc1CSc1ccccn1 | inactive
61 | Cc1cc(-c2nsc(=O)o2)c(S(C)(=O)=O)s1 | inactive
62 | Nc1ccc(-c2nc3cc(N)ccc3o2)cc1 | inactive
63 | COc1cc(C(=S)N(C)C)ccc1O | inactive
64 | CC(C)(C)c1ccc(-c2nc3cc(N)ccc3o2)cc1 | inactive
65 | Cn1c(CSCc2ccc(Cl)cc2)n[nH]c1=S | inactive
66 | COc1ccc(/C=N/Nc2nc3ccccc3[nH]2)cc1OC | inactive
67 | Cc1ccc(-c2nc(Nc3cccc(C)c3)sc2CC(=O)O)cc1 | inactive
68 | CN(C)c1ccc(CN(C(=O)c2ccccc2Br)C2CCS(=O)(=O)C2)cc1 (stereo unspecified) | inactive
69 | Nc1[nH]c(N=NC(=O)c2ccc(F)cc2)c2ccccc12 | > 10 µM (inactive)
70 | CC(C)c1ccc(NC2CCCN(C(=O)c3cscn3)C2)cc1 (stereo unspecified) | inactive
71 | COc1ccc(N2CCN(C(=O)CCNC(=O)c3ccc(C(C)(C)C)cc3)CC2)cc1 | inactive
72 | CCCCCC(=O)N/N=C/c1cc(Br)c(O)c(OC)c1 | inactive
73 | Cn1nc(-c2ccc(Cl)cc2)c2cc(C(=O)NCCCN3CCCC3)sc21 | inactive
74 | CCn1c(-c2ccc(Cl)cc2)n[nH]c1=S | inactive
75 | O=C(CCn1cnc2ccccc21)N/N=C/c1ccc(O)cc1 | 9.88 µM (active)
76 | Clc1c(CSc2nc3ccccc3o2)nc2ccccn12 | inactive
